# LmPK inh: qHTS Assay for Inhibitors of Leishmania Mexicana Pyruvate Kinase (LmPK); AID 1721, 2009; 290,000 tested, 0.37% active; purified LmPK, Kinase-Glo ATP luminescence, 1 h; Potency, µM (series often up to 57.5 µM), without a hit: top-dose activity change, negative = inhibition, usual class: inhibitors; also: potency is read from the fitted curve at half-maximal effect; % is scaled to controls: 0 for no effect and ±100 for the full control effect
# Target sequence (Q27686 whole entry, looked up): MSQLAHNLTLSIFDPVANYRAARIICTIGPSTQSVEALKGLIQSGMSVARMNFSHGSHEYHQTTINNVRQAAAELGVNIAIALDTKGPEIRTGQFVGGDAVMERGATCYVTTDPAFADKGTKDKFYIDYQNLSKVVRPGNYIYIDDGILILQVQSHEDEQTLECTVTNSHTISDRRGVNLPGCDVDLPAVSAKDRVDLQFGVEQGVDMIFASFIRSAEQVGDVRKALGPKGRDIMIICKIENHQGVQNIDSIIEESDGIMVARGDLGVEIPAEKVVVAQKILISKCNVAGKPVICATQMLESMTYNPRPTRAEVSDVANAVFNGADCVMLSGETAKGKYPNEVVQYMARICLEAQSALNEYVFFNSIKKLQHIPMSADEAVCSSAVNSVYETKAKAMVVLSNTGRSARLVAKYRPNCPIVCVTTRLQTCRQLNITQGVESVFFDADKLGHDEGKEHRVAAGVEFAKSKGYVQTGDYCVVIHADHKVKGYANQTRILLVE
#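 Purified LmPK (0.1 nM) converted ADP (0.1 mM) to ATP with PEP (0.5 mM) in imidazole buffer pH 7.2 with KCl and MgCl2, 1 h at room temperature. ATP was read by Kinase-Glo luminescence; data normalized to uninhibited and no-enzyme controls.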
# RE007 growth inh: qHTS Assay for Inhibitors of the HIV-1 protein Vpr. Potency, µM (titrated, usually from 92.2 µM), inactives show at the highest dose activity change, negative = less growth, usual class: inhibitors. S. pombe RE007 Vpr strain, BacTiter-Glo ATP luminescence, 24 h. 360,000 tested, 0.21% active; active = well fitted falling curve with a large enough effect; inconclusive = small, poorly fitted or top-dose-only effect; inactive = no such curve, though single readings can be large or run the other way; also: potency is read from the fitted curve at half-maximal effect; % is scaled to controls: 0 for no effect and ±100 for the full control effect; nearly all actives have a fitted effect of over 50% in size
#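 Fission yeast strain RE007, carrying one chromosomally integrated HIV-1 vpr copy, was seeded at OD 0.01 in PMG+AL medium with 23 nL pinned compound. After 24 h at 30 °C and 99% humidity, viability was read by BacTiter-Glo luminescence.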
# Cycloheximide cs: Cycloheximide Counterscreen for Small Molecule Inhibitors of Shiga Toxin; cell reporter, cycloheximide protein synthesis inhibition counterscreen; max response, %; 300,000 tested, 12% active; in the data active = max response mostly above about 13%, no sharp cut-off; inactive = mostly below about 14%; also: read at 38.3 µM for the half of the compounds with a filed dose; 0% is about no effect
# Shiga toxin inh: A qHTS for Small Molecule Inhibitors of Shiga Toxin. AID 2315, 2010. Vero cells, Shiga toxin protein synthesis inhibition reporter. inhibition, % at 38.7 µM. 290,000 tested, 9.2% active; in the data active = inhibition mostly above about 28%, no sharp cut-off; inactive = mostly below about 43%; also: 0% is about no effect
# Tb PYK inh: qHTS of Trypanosoma Brucei Inhibitors; AID 624173, 2012; TbPYK enzyme, Kinase-Glo Plus ATP luminescence, 45 min; pyruvate kinase (Trypanosoma brucei), Q57TT1; Potency, µM (series often up to 76.8 µM), inactives show at the top dose activity, negative = inhibition, hits mostly inhibitors; 410,000 tested, 0.12% active; also: potency is read from the fitted curve at half-maximal effect; % is scaled to controls: 0 for no effect and ±100 for the full control effect; nearly all actives have a fitted effect of over 50% in size
#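 T. brucei PYK with substrate was exposed to pin-transferred compounds across a concentration series, then started with 130 uM ADP (final). After 45 min at room temperature, Kinase-Glo Plus luminescence was read, normalized and curve-fitted.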
# FBPA Giardia inh: qHTS Assay for Inhibitors of Fructose-1,6-bisphosphate Aldolase from Giardia Lamblia; purified Giardia FBPA; 290,000 tested, 0.71% active; A8B2U2; Potency, µM (titrated, usually from 59.6 µM), inactives show top-dose activity, negative = inhibition, most hits filed as inhibitors; also: potency is read from the fitted curve at half-maximal effect; % is scaled to controls: 0 for no effect and ±100 for the full control effect; nearly all actives have a fitted effect of over 55% in size
#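 Giardia FBPA (40 nM reagent) was preincubated 10 min at RT with compound (up to 57.5 uM final), then substrate plus GAPDH/TPI/NAD/arsenate coupling system with diaphorase/resazurin was added; resorufin fluorescence (525/598 nm) was read after 20 min.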
# Numbers without * were called inactive; ? = inconclusive; . = not tested or not shown; + = active, no number. Many of the other results were omitted from the sample, so hits are more common in it than they were. Unless noted, calls follow the shape of the dose curve; as a rule, active = well fitted curve in the direction sought with a large enough effect; inconclusive = small, poorly fitted or top-dose-only effect, or another doubt; inactive = no such curve, though single readings can be large; an effect the other way counts as inactive or inconclusive.
SMILES,LmPK inh,RE007 growth inh,Cycloheximide cs,Shiga toxin inh,Tb PYK inh,FBPA Giardia inh
Cc1ccc(C)c(N2CCN(c3nccn4nc(-c5ccc(Br)cc5)cc34)CC2)c1,.,.,.,.,-17.8%,.
O=[N+]([O-])c1cc2oc3c(c2c(C=NCc2ccncc2)c1O)CCCC3,14.1µM*,?,-2.7,-9.7,?,?
CCOC(=O)C1CCCN(Cc2cc(=O)oc3cc(C)ccc23)C1 (stereo unspecified),12.9%,0.1%,44.1*,68.9*,1.2%,4.0%
O=C(Nc1nc2ccc(SC(F)F)cc2s1)c1ccc(NS(=O)(=O)c2ccc(F)c(F)c2)cc1,0.1%,3.3%,40.7*,78.8*,-3.8%,-0.9%
Cn1c(=O)c(C(=O)NCC2CCCO2)c(O)c2ccccc21 (stereo unspecified),-10.2%,-21.1%,26.9*,45.4,-2.7%,-11.7%
Cc1ccc(NC(=O)c2cncc(Br)c2)cc1S(=O)(=O)N(C)C,-1.6%,17.0%,38.0*,99.0*,-7.0%,-9.4%
Cc1ccc(OCCNC(=O)c2ccc3ccccc3n2)cc1,0.6%,30.8%,10.5,38.9,20.5%,4.8%
CCOC(=O)NCCOc1ccc(Oc2ccccc2)cc1,.,.,21.0*,30.3*,.,-5.8%
C=CCNc1nc(-c2cccs2)c(CC(=O)O)s1,4.3%,-7.1%,-2.2,-0.9,-7.4%,-4.8%
COc1ccc2c(C(=S)N(C)CC(=O)O)cccc2c1C(F)(F)F,.,.,.,.,-7.0%,.
COc1ccccc1N1CCN(C(=O)/C=C/c2cccs2)CC1,0.8%,1.4%,17.5*,54.2*,-2.4%,7.4%
O=C(C1CCCN(S(=O)(=O)c2cccs2)C1)N1CCN(c2ccccc2F)CC1 (stereo unspecified),.,.,.,.,-4.4%,.
COC(=O)Cc1ccc(NC(=S)Nc2cccc(C)n2)cc1,3.5%,-7.2%,15.8*,39.5,-0.2%,-3.3%
CC1CCC(NC(=O)c2ccc(/C=C3\Oc4ccccc4N(C)C3=O)cc2)CC1 (stereo unspecified),1.0%,.,25.0*,41.9,.,4.2%
COc1cc(CC(=O)Nc2ncc(C)s2)cc(OC)c1OC,2.9%,0.3%,-2.2,-15.3,0.2%,0.3%
CCOc1ccc(OCC(=O)Nc2ccc(OC)cc2[N+](=O)[O-])cc1,4.6%,-4.0%,1.6,-2.6,-4.4%,1.0%
CCOC(=O)c1c(C)c(C(=O)NCCc2ccc(OC)cc2)c(C)n1C,.,.,.,.,-7.0%,.
CCCCC/C=C\C/C=C\C/C=C\C/C=C\CCCC(=O)N[C@H](C)CO,.,.,3.9,26.7,.,-0.5%
Cc1ccc(CC(=O)NCCCn2ccnc2)cc1,2.8%,-17.8%,-1.1,-2.5,-9.4%,3.1%
COc1ccccc1C(=O)NCCOc1ccc(C)c(C)c1,2.3%,0.7%,25.2*,38.6*,7.4%,21.4%
COCCn1c(=O)c(C)nc2cnc(OC)nc21,.,.,.,.,.,-1.6%
COc1ccc(/C=N/NC(=O)C(=O)N2CCCCCC2)cc1[N+](=O)[O-],0.3%,-21.6%,-3.7,5.5,-4.7%,.
CSc1ccc(CN2CCC(N3CC(C)OC(C)C3)CC2)cc1 (stereo unspecified),-2.0%,3.6%,-4.2,-1.1,-7.7%,?
CS/C(N)=N/N=C/c1c(O)ccc2ccccc12,7.1%,0.4%,28.7*,57.7*,-7.0%,-8.9%
O=C(/C=C/c1ccc([N+](=O)[O-])cc1)c1ccccc(=O)c1O,.,-24.6%,.,.,-6.8%,.
SMILES,LmPK inh,RE007 growth inh,Cycloheximide cs,Shiga toxin inh,Tb PYK inh,FBPA Giardia inh
Cc1ccc(NC(=O)CCc2c(C)nn(-c3ccc(N4CCOCC4)nn3)c2C)cc1F,4.2%,-8.1%,40.7*,68.5*,-1.2%,.
Cc1cccc(OCC(=O)Nc2ccccc2C(=O)OCc2cc(=O)n3ccsc3n2)c1,.,.,.,.,1.1%,.
O=C(Nc1ccc(Cl)c(Cl)c1)Nc1ccccc1O,-19.6%,-21.2%,56.9*,91.0*,-0.7%,-29.3%
c1ccc(CCCc2nc(-c3cccnc3)no2)cc1,-6.9%,-0.1%,19.1*,43.1*,1.8%,1.7%
CC1CCN(S(=O)(=O)c2ccc3c(c2)N(CC(=O)NCCc2ccc(Cl)cc2)C(=O)CO3)CC1,.,.,.,.,-8.1%,.
CCc1ccccc1NC(=O)c1ccc2c(c1)nnn2C1CCCC1,.,.,.,.,0.3%,.
CC(=O)Nc1ccccc1-c1ccc(C)o1,2.8%,-27.0%,16.3*,16.3,0.3%,0.6%
Cc1noc(C)c1C(=O)Nc1ccc(Cl)cc1C(F)(F)F,-4.3%,-1.0%,-4.5,1.8,-6.6%,1.5%
COc1ccc(-n2ncc3c(NCCCN4CCOCC4)ncnc32)cc1,-9.3%,-1.7%,40.9*,83.4*,?,-2.6%
O=C(NCC1COCCO1)c1ccc2nc(Cc3cccc(Cl)c3)oc2c1 (stereo unspecified),-11.2%,3.4%,51.2*,51.8*,-2.0%,.
O=C(COc1ccccc1Cl)NC(=O)NC1CCCC1,1.2%,?,26.2*,25.9,0.2%,2.7%
O=C(O)COc1ccc2ccccc2c1,.,.,-7.4,-3.6,.,-1.2%
O=C(N/N=C\c1cc([N+](=O)[O-])ccc1N1CCOCC1)c1ccccn1,0.3%,3.3%,3.1,-8.5,-10.2%,?
COc1ccc(CCNC(=O)c2cnn(-c3ccc(F)cc3)c2C2CCN(C(=O)OC(C)(C)C)CC2)c(OC)c1,.,.,.,.,-0.6%,.
C=C(C)C1CC[C@]2(CO)CC[C@@]3(C)[C@H](CCC4[C@@]5(C)CCC(O)C(C)(C)C5CC[C@@]43C)C12 (stereo partly specified),.,.,.,.,.,1.5%
COc1ccc(CSc2nc3ccccc3[nH]2)cc1,15.8µM*,31.6µM*,35.5*,73.8*,-10.2%,-4.6%
CC1=C(C(=O)Nc2ccc(CC(=O)NCc3ccc(OC(C)C)cc3)cc2)SCCO1,-10.5%,18.9%,41.6*,81.6*,-3.4%,.
O=C(NCc1ccco1)C(=O)c1c[nH]c2ccccc12,-1.0%,-7.2%,31.0*,54.0*,-11.1%,2.4%
COc1cc(OC)cc(C(=O)Oc2c(Sc3ccccc3)c(C)nn2C(C)(C)C)c1,.,.,.,.,-2.7%,.
CCc1nnc2n1N(C(C)=O)C(c1ccc(C(C)(C)C)cc1)=C(C(C)=O)S2,.,.,.,.,-0.8%,.
CCOc1ccc(C(=O)Nc2nnc(C3=COCCO3)o2)cc1,-2.2%,-10.4%,8.4*,18.9,7.4%,.
Cc1ccc(-c2nc3ccccc3[nH]2)cc1NC(=O)c1ccc2c(c1)OCO2,3.3%,-14.7%,13.8*,91.4,-1.6%,0.8%
Cc1nonc1NC(=O)CSc1ccccn1,3.0%,51.3%,-5.3,0.9,9.7%,-2.3%
CCOC(=O)c1cccc(Nc2cc(C)nc(C)n2)c1,.,.,.,.,10.7%,.

# Screening results as filed in PubChem.
